Measured values: patent US20210230599, “STEM-LOOP COMPOSITIONS AND METHODS FOR INHIBITING INTERLEUKIN-8” (VITRISA THERAPEUTICS, INC., published 2021)

biological target: Interleukin-8 (IL8, CXCL8), C-terminal His-tagged (Homo sapiens, UniProt P10145 SEQ:1-72); test: competition; competition TR-FRET; L1 mutant; settings: tags: C-terminal 6xHis (Sino Biological); ssRNA; 2'-F G, 2'-OMe A/C/U, 5' C6NH2, 3' idT
Method: Activity of each of these variants were tested using a time resolved competition TR-FRET assay in which the labeled parent Aptamer 3 was competed with increasing concentrations of unlabeled variants for binding to IL8 (FIG. 14). Briefly, 2-fold dilutions of thermally equilibrated aptamers were made in TR-FRET Buffer (50 mM MOPS, pH 7.4, 125 mM NaCl, 5 mM KCl, 50 μM CHAPS, 0.1 mg/mL BSA, 1 mM CaCl₂, and 1 mM MgCl₂). 5 μL of aptamer or control solution was added to 5 μl mix of 10 nM C-terminal His-tagged-IL8, 60 nM ALEXA FLUOR® 647-labeled Aptamer, and 5 nM anti-His-Eu (Perkin Elmer) in a black wall low volume 384 well plate (Greiner). For control, 5 μl of 1000-fold excess of unlabeled parent aptamer or 5 μl TR-FRET buffer alone was added to the mix of ALEXA FLUOR® 647-labeled aptamer, His-IL8, and anti-His-Eu. The plate was covered with a plate seal and subsequently incubated in the dark for 1 hour at room temperature. The plate was read on a Biotek CYTATION™ 5 plate reader. Samples were excited at 330 nm and fluorescent values were collected at 665 nm. Data analysis was performed by subtracting the background value and plotting as percent inhibition, normalized to baseline in the absence of competitor. The values were fit by [Inhibitor] vs. response—Variable slope (four parameters) using GraphPad Prism Version 7.0 and then normalized to aptamer control to obtain an IC₅₀ relative to parent aptamer. Data is presented as log values of relative IC₅₀.
To confirm the sequence conservation of this loop, variants of Aptamer 32 were made (4 base pair S1 version of parent Aptamer 8) where each position of L1 was individually replaced with the other 3 bases and tested for binding in the competition TR-FRET assay.

Binding signal, > 10 fold worse than Aptamer 8:
CGGUGGAAAAUGUGAGAUGGGUUGCCG
CGGUGAGAAAUGUGAGAUGGGUUGCCG
CGGUGUGAAAUGUGAGAUGGGUUGCCG
CGGUUGGAAAUGUGAGAUGGGUUGCCG
CGGUGGGUAAUGUGAGAUGGGUUGCCG
CGGUGGGCAAUGUGAGAUGGGUUGCCG
CGGUCGGAAAUGUGAGAUGGGUUGCCG
CGGUGGUAAAUGUGAGAUGGGUUGCCG
CGGUGGCAAAUGUGAGAUGGGUUGCCG
CGGUGGGGAAUGUGAGAUGGGUUGCCG
CGGUGCGAAAUGUGAGAUGGGUUGCCG
CGGUAGGAAAUGUGAGAUGGGUUGCCG
